Measured values: PubChem BioAssay (NCI)
Values joined by “and” are separate entries in the source; they are usually repeats but may differ in a detail not shown here. Equal entries are not always repeated. Compounds without any hit were thinned out: in the full panel of roughly 83,000, 20% have a hit.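 How to read the values: 0–100, growth inhibition (40 = 60% inhibited); 0, no net growth; -100 to 0, cell death (-40 = 40% of starting cells died; -100 = all dead).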 Active and inactive are the calls of the source. Rule for the calls: active = growth percent below 10; inactive = the rest.

How the values were obtained:
Test in all cases: NCI-60 one-dose screen, 48 h (100 = growth as untreated, 0 = no growth, -100 = all killed)
Conditions in all cases: 10 µM unless noted
HCT-15 colon = tested on: HCT-15 colon
HT29 colon = tested on: HT29 colon
SNB-75 CNS = tested on: SNB-75 CNS
SNB-19 CNS = tested on: SNB-19 CNS
U251 CNS = tested on: U251 CNS
PC-3 prostate = tested on: PC-3 prostate
SK-MEL-5 melanoma = tested on: SK-MEL-5 melanoma
UACC-62 melanoma = tested on: UACC-62 melanoma
LOX IMVI melanoma = tested on: LOX IMVI melanoma
SK-MEL-28 melanoma = tested on: SK-MEL-28 melanoma
SK-MEL-2 melanoma = tested on: SK-MEL-2 melanoma
EKVX NSCLC = tested on: EKVX NSCLC
SN12C renal = tested on: SN12C renal
UO-31 renal = tested on: UO-31 renal
ACHN renal = tested on: ACHN renal
CAKI-1 renal = tested on: CAKI-1 renal
A498 renal = tested on: A498 renal
HL-60(TB) leukemia = tested on: HL-60(TB) leukemia
CCRF-CEM leukemia = tested on: CCRF-CEM leukemia
TK-10 renal = tested on: TK-10 renal

Measured: growth

CN(C)c1ccc(C=C2C(=O)NC(=O)NC2=O)cc1
inactive: HCT-15 colon 102% | HT29 colon 113% | SNB-75 CNS 92% | SNB-19 CNS 99.6% | U251 CNS 97% | PC-3 prostate 105% | SK-MEL-5 melanoma 94.4% | UACC-62 melanoma 94.5% | LOX IMVI melanoma 85.8% | SK-MEL-28 melanoma 92.5% | SK-MEL-2 melanoma 105% | EKVX NSCLC 92.4% | SN12C renal 77.5% | UO-31 renal 92.9% | ACHN renal 89.3% | CAKI-1 renal 78.9% | A498 renal 58.2% | HL-60(TB) leukemia 102% | CCRF-CEM leukemia 115%

Cc1cc(N(CCCl)CCCl)ccc1C=Nc1ccc(-c2csc(-c3ccccc3)n2)cc1
inactive: HCT-15 colon 103% | HT29 colon 112% | SNB-75 CNS 84.6% | SNB-19 CNS 79.4% | U251 CNS 85% | PC-3 prostate 69.6% | SK-MEL-5 melanoma 80.8% | UACC-62 melanoma 58.8% | LOX IMVI melanoma 80.2% | SK-MEL-28 melanoma 105% | SK-MEL-2 melanoma 97.2% | EKVX NSCLC 111% | SN12C renal 64.4% | UO-31 renal 59.9% | TK-10 renal 113% | CAKI-1 renal 32.7% | A498 renal 97.7% | HL-60(TB) leukemia 49.1% | CCRF-CEM leukemia 46.5%

C[C@]12CCC3[C@@H](C[C@@H]4SC(Nc5ccccc5)=N[C@@]45CC(=O)CC[C@]35C)[C@@H]1CCC2=O (stereo not given in full)
inactive: SNB-75 CNS 41.5% | SNB-19 CNS 21.9% | SK-MEL-5 melanoma 26.3% | EKVX NSCLC 49.4% | A498 renal 63.7%
active: HCT-15 colon 1.93% | HT29 colon -55.6% | U251 CNS -82.4% | PC-3 prostate -16.1% | UACC-62 melanoma -1.09% | LOX IMVI melanoma -58.1% | SK-MEL-28 melanoma 1.73% | SK-MEL-2 melanoma 6.9% | SN12C renal -8.78% | UO-31 renal -89% | ACHN renal -62.4% | CAKI-1 renal -45.6% | HL-60(TB) leukemia 6.25% | CCRF-CEM leukemia 3.23%

CNC(=O)Oc1ccc(Cl)cc1SSc1cc(Cl)ccc1OC(=O)NC
inactive: HCT-15 colon 72.7% | HT29 colon 106% | SNB-75 CNS 86.8% | SNB-19 CNS 86.8% | U251 CNS 52.7% | PC-3 prostate 73% | SK-MEL-5 melanoma 43.4% | UACC-62 melanoma 49.7% | LOX IMVI melanoma 85.8% | SK-MEL-28 melanoma 82% | SK-MEL-2 melanoma 77.5% | EKVX NSCLC 109% | SN12C renal 70.9% | UO-31 renal 64.6% | TK-10 renal 123% | CAKI-1 renal 97.1% | A498 renal 98% | HL-60(TB) leukemia 61.3% | CCRF-CEM leukemia 50.7%

O=C(O)C1C(C(=O)O)C2(Cl)C(Cl)=C(Cl)C1(Cl)C2(Cl)Cl (stereo not given)
1.8% (active) and 114% (inactive): CCRF-CEM leukemia
inactive: HCT-15 colon 105% and 106% | HT29 colon 103% | SNB-75 CNS 82.3% and 93.7% | SNB-19 CNS 124% and 100% | U251 CNS 97.7% and 103% | PC-3 prostate 91.7% and 101% | SK-MEL-5 melanoma 104% and 116% | UACC-62 melanoma 104% and 102% | LOX IMVI melanoma 107% and 98.1% | SK-MEL-28 melanoma 108% | SK-MEL-2 melanoma 108% and 113% | EKVX NSCLC 90.4% and 118% | SN12C renal 103% and 101% | UO-31 renal 73.1% and 92.2% | TK-10 renal 116% and 107% | CAKI-1 renal 116% | A498 renal 102% and 101% | HL-60(TB) leukemia 95.1%

COC(=O)C1=CO[C@@H](C)[C@@H]2CN3CCc4c([nH]c5cc(OC)ccc45)[C@@H]3C[C@H]12
inactive: HCT-15 colon 97.6% | HT29 colon 103% | SNB-75 CNS 76.9% | SNB-19 CNS 95.2% | U251 CNS 103% | PC-3 prostate 93.9% | SK-MEL-5 melanoma 98.2% | UACC-62 melanoma 78.3% | LOX IMVI melanoma 94.6% | SK-MEL-28 melanoma 114% | SK-MEL-2 melanoma 100% | EKVX NSCLC 97.5% | SN12C renal 87.8% | TK-10 renal 101% | ACHN renal 94.8% | CAKI-1 renal 89.8% | A498 renal 68.6% | HL-60(TB) leukemia 87.1% | CCRF-CEM leukemia 106%

C[C@]12CC[C@H]3[C@@H](C[C@@H]4SC(Nc5ccccc5)=N[C@@]45C/C(=N/O)CC[C@]35C)[C@@H]1CCC2=O
inactive: HCT-15 colon 44.3% | HT29 colon 32.1% | SNB-75 CNS 76% | SNB-19 CNS 60.3% | U251 CNS 37.5% | PC-3 prostate 60.5% | SK-MEL-5 melanoma 84.5% | UACC-62 melanoma 86% | SK-MEL-28 melanoma 73.3% | SK-MEL-2 melanoma 69% | EKVX NSCLC 86.6% | SN12C renal 84.7% | UO-31 renal 91.5% | TK-10 renal 102% | CAKI-1 renal 59.3% | A498 renal 96.3% | HL-60(TB) leukemia 70.1%
active: LOX IMVI melanoma -4.53% | CCRF-CEM leukemia 8.6%

CCOC(=O)c1ccccc1C(=O)OCC
inactive: HCT-15 colon 93.8% | HT29 colon 102% | SNB-75 CNS 83.3% | SNB-19 CNS 105% | U251 CNS 99.9% | PC-3 prostate 113% | SK-MEL-5 melanoma 110% | UACC-62 melanoma 91.4% | LOX IMVI melanoma 97.9% | SK-MEL-28 melanoma 114% | SK-MEL-2 melanoma 89.7% | EKVX NSCLC 80.3% | SN12C renal 94.6% | UO-31 renal 84.8% | ACHN renal 98.4% | CAKI-1 renal 77.2% | A498 renal 104% | HL-60(TB) leukemia 141% | CCRF-CEM leukemia 94.8%

Cc1nc2ccccc2c(=O)n1-c1ccccc1F
inactive: HCT-15 colon 103% | HT29 colon 103% | SNB-75 CNS 82.1% | SNB-19 CNS 104% | U251 CNS 88.1% | PC-3 prostate 86.6% | SK-MEL-5 melanoma 100% | UACC-62 melanoma 105% | LOX IMVI melanoma 103% | SK-MEL-28 melanoma 111% | SK-MEL-2 melanoma 105% | EKVX NSCLC 89.3% | SN12C renal 95% | UO-31 renal 88.1% | TK-10 renal 98% | CAKI-1 renal 96.4% | A498 renal 84.5% | HL-60(TB) leukemia 89.3% | CCRF-CEM leukemia 99.1%

CCOC(=O)c1cncn1C(C)c1ccccc1 (stereo not given)
inactive: HCT-15 colon 106% | HT29 colon 95.1% | SNB-75 CNS 94.3% | SNB-19 CNS 106% | U251 CNS 100% | PC-3 prostate 97.9% | SK-MEL-5 melanoma 102% | UACC-62 melanoma 100% | LOX IMVI melanoma 101% | SK-MEL-28 melanoma 114% | SK-MEL-2 melanoma 105% | EKVX NSCLC 98.2% | SN12C renal 102% | UO-31 renal 81% | TK-10 renal 95.2% | CAKI-1 renal 94.6% | A498 renal 134% | HL-60(TB) leukemia 104% | CCRF-CEM leukemia 94.7%

O=P1(N(CCCl)CCCl)NCCCO1 (stereo not given)
inactive: HCT-15 colon 106% | HT29 colon 102% | SNB-75 CNS 102% | SNB-19 CNS 102% | U251 CNS 96.8% | PC-3 prostate 106% | SK-MEL-5 melanoma 103% | UACC-62 melanoma 94.4% | LOX IMVI melanoma 104% | SK-MEL-28 melanoma 114% | SK-MEL-2 melanoma 114% | EKVX NSCLC 101% | SN12C renal 95.4% | UO-31 renal 90.3% | ACHN renal 103% | CAKI-1 renal 99.8% | A498 renal 115% | CCRF-CEM leukemia 95.6%

CC/C(=C(\c1ccc(OCCN2CCOCC2)cc1)c1ccc(OC(=O)Cc2ccccc2)cc1)c1ccc(Cl)cc1
inactive: HCT-15 colon 112% | HT29 colon 95.1% | SNB-75 CNS 114% | SNB-19 CNS 99.6% | U251 CNS 103% | PC-3 prostate 95.3% | SK-MEL-5 melanoma 107% | UACC-62 melanoma 99.7% | LOX IMVI melanoma 99% | SK-MEL-28 melanoma 101% | SK-MEL-2 melanoma 101% | EKVX NSCLC 109% | SN12C renal 98.6% | UO-31 renal 87.9% | ACHN renal 117% | CAKI-1 renal 91.9% | A498 renal 104% | HL-60(TB) leukemia 95.5% | CCRF-CEM leukemia 98.1%

O=C(Cc1ccccc1)NC(O)C(Cl)(Cl)Cl (stereo not given)
inactive: HCT-15 colon 118% | HT29 colon 99.3% | SNB-75 CNS 86.1% | SNB-19 CNS 95% | U251 CNS 99.9% | PC-3 prostate 106% | SK-MEL-5 melanoma 105% | UACC-62 melanoma 97.9% | LOX IMVI melanoma 101% | SK-MEL-28 melanoma 110% | SK-MEL-2 melanoma 105% | EKVX NSCLC 124% | SN12C renal 99.3% | UO-31 renal 93.8% | TK-10 renal 99.8% | CAKI-1 renal 108% | A498 renal 104% | HL-60(TB) leukemia 101% | CCRF-CEM leukemia 106%

C[C@]12CC[C@@H](OC(=O)N(CCCl)N=O)C[C@@H]1CC[C@@H]1[C@@H]2CC[C@]2(C)C(=O)CC[C@@H]12
inactive: HCT-15 colon 72.8% | HT29 colon 57.9% | SNB-75 CNS 63.4% | SNB-19 CNS 37.5% | U251 CNS 34.5% | PC-3 prostate 45.6% | SK-MEL-5 melanoma 56.8% | UACC-62 melanoma 30.4% | LOX IMVI melanoma 46.4% | SK-MEL-28 melanoma 99.4% | SK-MEL-2 melanoma 37.8% | EKVX NSCLC 59.8% | SN12C renal 43% | UO-31 renal 49.9% | TK-10 renal 81.8% | CAKI-1 renal 20.7% | CCRF-CEM leukemia 26.6%
active: A498 renal -10.1% | HL-60(TB) leukemia -21.8%
